An excerpt weighted towards active compounds, which were near 3.8% of everything screened.
ADAM17 inh: inhibitors of human ADAM17 | recombinant ADAM17, EDANS/DABCYL FRET peptide cleavage | P78536 | inhibition, % at 6.95 µM | 0.83% of 370,000 active;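 active = inhibition above the mean of compounds lying between control limits plus 3 SD, set per campaign, cut at about 8.5% in these data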;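 also: 0% = DMSO-only wells as the low control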
ADAM10 inh: inhibits human ADAM10. O14672. recombinant ADAM10, EDANS/DABCYL FRET peptide cleavage, 3 h. inhibition, % at 7 µM. 0.62% of 370,000 active. AID 720582;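 active = inhibition above a per-campaign cutoff equal to the mean of compounds falling between control-based bounds plus 3 SD, cut at about 20% in these data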;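 also: 0% = DMSO wells while the 100% control is not disclosed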
Target sequence (O14672 214-748 limits assumed): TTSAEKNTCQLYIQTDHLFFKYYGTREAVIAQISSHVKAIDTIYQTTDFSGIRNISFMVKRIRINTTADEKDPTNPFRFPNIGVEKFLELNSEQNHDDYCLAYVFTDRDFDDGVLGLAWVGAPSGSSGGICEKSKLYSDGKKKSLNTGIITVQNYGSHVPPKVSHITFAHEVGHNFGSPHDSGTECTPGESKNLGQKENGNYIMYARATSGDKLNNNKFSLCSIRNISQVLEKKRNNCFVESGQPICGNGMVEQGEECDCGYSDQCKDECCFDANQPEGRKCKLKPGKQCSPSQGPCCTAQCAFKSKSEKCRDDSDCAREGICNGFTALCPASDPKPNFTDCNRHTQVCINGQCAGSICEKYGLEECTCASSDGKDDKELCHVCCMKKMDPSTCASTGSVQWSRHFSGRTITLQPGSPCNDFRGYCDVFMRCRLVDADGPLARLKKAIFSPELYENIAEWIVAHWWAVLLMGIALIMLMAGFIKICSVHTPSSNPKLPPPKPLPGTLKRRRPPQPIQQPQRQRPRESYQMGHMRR
rRNA inh HTS: inhibitors of bacterial rRNA selective over humanized ribosomes | E. coli WT GFP vs humanized-ribosome RFP mutants, fluorescence, 24 h; stronger effect = lower value; DMSO median 0, no signal -100 | GFP signal change (wild-type ribosome), % (concentration not given with the values) | 1.6% of 350,000 active | AID 720706;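 active = significant combined selectivity score with lowered wild-type GFP, culture density cut under 30%, mutant RFP and density less affected; inactive = any of these conditions unmet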
proKLK7 act: activates the human kallikrein-7 zymogen; purified proKLK7, EDANS-DABCYL substrate fluorescence; 100% is mature enzyme control, 0% vehicle; activation, % at 7 µM; 0.9% of 370,000 active; AID 652039;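 active = activation above the mean of all tested compounds plus 3 SD, computed per campaign excluding outliers beyond control limits, cut at about 13% in these data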
FGF22 binding: FGF22 (human) thermal shift binding; Q9HCT0; recombinant FGF22 thermal shift, SYPRO orange fluorescence; percent of sucrose octasulfate shift, DMSO zero; activity (Tm shift, normalised), % at 9.99 µM; 1.5% of 340,000 active; AID 651658;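 active = mean Tm shift, scaled 0 neutral to 100 positive control, at about 1.3% or above, every replicate too, limit read from the data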
Target sequence (Q9HCT0 whole entry, looked up): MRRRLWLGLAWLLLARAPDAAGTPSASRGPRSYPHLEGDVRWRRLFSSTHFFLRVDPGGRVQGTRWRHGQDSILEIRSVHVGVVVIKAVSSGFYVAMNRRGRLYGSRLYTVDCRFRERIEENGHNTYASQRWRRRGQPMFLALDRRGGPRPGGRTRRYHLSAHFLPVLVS
KLK7 act conf: proKLK7 activation, confirmation; 68% of 3,200 active; AID 686949; purified proKLK7, EDANS-DABCYL substrate fluorescence; scaled: vehicle 0, mature enzyme 100; activation, % at 7 µM; shares compounds with proKLK7 act;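 active = activation, as change over the incubation, above the mean of all tested compounds plus 3 SD, cut at about 13% in these data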
EDANS interfere: optically interferes with EDANS-DABCYL signal, flagging KLK7 hits. shares compounds with proKLK7 act. EDANS-DABCYL substrate fluorescence interference, no enzyme, 4 h; solvent 0%, active enzyme control 100%. activation, % at 7 µM. 80% of 3,200 active. AID 686952;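 active = activation above the all-compound mean plus 3 SD, ignoring values outside control-based bounds, cut at about 4.8% in these data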;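 also: value is the 4 h activation minus the activation read at time zero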
K7 EDANS ctr: counter-screen for kallikrein-7 activators: EDANS-DABCYL interference, dose response | 20% of 250 active | shares compounds with proKLK7 act | EC50, µM | EDANS-DABCYL peptide fluorescence interference, no enzyme;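 active = compounds that raise the fluorescence signal in this interference counterscreen, with EC50 at or below 10 µM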;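 also: intact quenched peptide substrate alone read at 355 nm excitation and 520 nm emission; signal is fluorescence gain from T0 to T4 after four hours at room temperature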
The depositor's hits bear a star; i = inactive; nt = no result given.

SMILES | ADAM17 inh | ADAM10 inh | rRNA inh HTS | proKLK7 act | FGF22 binding | KLK7 act conf | EDANS interfere | others
C[C@@H]1CN([C@H](C)CO)C(=O)c2ccccc2-c2ccccc2CO[C@@H]1CN(C)C(=O)CCC(F)(F)F | nt | nt | 0 | nt | nt | nt | nt
COc1ccc(NC(=O)N[C@@H]2CC[C@@H](CCNC(=O)Cc3ccncc3)O[C@H]2CO)cc1 | nt | nt | 2 | nt | 0 | nt | nt
CCOc1ccc(-c2cc(C(=O)N3CCN(C)CC3)c3ccccc3n2)cc1 | i | i | 3 | 31* | nt | 49* | 33* | K7 EDANS ctr=>70
O=C(c1ccccc1)N1CC(=O)N2[C@@H](CO)[C@@H](c3ccc(C#Cc4ccccc4)cc3)[C@@H]2C1 | nt | nt | -57 | nt | nt | nt | nt
C[C@@H]1CCCCO[C@H](CN(C)S(=O)(=O)c2cccs2)[C@@H](C)CN([C@@H](C)CO)C(=O)c2cc(N(C)C)ccc2O1 | nt | nt | -6 | nt | -1 | nt | nt
Nc1ccc(-c2nc3ccc(C(=O)O)cc3s2)cc1 | i | i | -16 | 79* | 1 | 75* | 76*
Cc1cccn2c(=O)c3cc(C(=O)NCc4ccco4)c(=N)n(C(C)C)c3nc12 | -317 | i | nt | 26* | nt | 7 | 4
O=C(NC1=NCCS1)c1ccc(F)c(S(=O)(=O)N2CCOCC2)c1 | -1 | -5 | 5 | -1 | 0 | nt | nt
O=C(Cc1ccc(NC(=O)C2CCCN(C(=O)C3CCCCC3)C2)cc1)Nc1ccc(C(=O)N2CCOCC2)cc1 (stereo unspecified) | 3 | 1 | 3 | 1 | 42 | nt | nt
CCOC(=O)C1=C(CSc2nc(-c3ccccc3)ccc2C#N)OC(N)=C(C#N)C1c1ccccc1 (stereo unspecified) | -160 | -492 | nt | 470* | nt | 585* | 566*
COc1ccc(-c2ccc(C#N)c(SCC(=O)NCc3ccco3)n2)cc1OC | i | i | 1 | -12 | 0 | nt | nt
CCOC(=O)N1CCC2(CC1)CC(=O)c1c(ccc3oc(C(=O)O)c(C)c13)O2 | -449 | i | nt | 18* | nt | 46* | 34* | K7 EDANS ctr=>70
Cc1c(C)c2c(OCC(=O)N[C@@H](CC(C)C)C(=O)O)cc3c(c2oc1=O)CCC(C)(C)O3 | i | i | -10 | 45* | 0 | 41* | 27* | K7 EDANS ctr=>70
COCCN(CCOC)Cc1c(O)ccc2c1O/C(=C\c1ccco1)C2=O | -22 | -35 | 19 | 19* | 0 | 23* | 27*
CC1C(=NO)C(C)C(c2ccccc2)NC1c1ccccc1 (stereo unspecified) | -3 | 13 | -4 | 0 | nt | nt | nt
COc1cccc(NC(=O)N2CC(=O)N3[C@@H](CO)[C@@H](c4ccc(C#CC5CCCC5)cc4)[C@@H]3C2)c1 | nt | nt | 0 | nt | nt | nt | nt
O=C(COc1ccc(/C=N/NC(=O)c2ccncc2)cc1)Nc1ccccc1 | 0 | -1 | 15 | 27* | 0 | -22 | -15
COCCNC(=S)N(C)[C@H]1C[C@H]2c3[nH]c4ccccc4c3CCN2C(=O)[C@H]1[C@H](C)O | i | i | -13 | 51* | 0 | 33* | 34*
O=C(CN1CCN(C2CCCCC2)CC1)c1ccc2cc[nH]c2c1 | -67 | -259 | 10 | 22* | 0 | 20* | 20*
CSCC[C@H](NC(=O)COc1cc2c(c3oc(=O)c(C)c(C)c13)CCC(C)(C)O2)C(=O)O | i | i | -6 | 57* | 0 | 67* | 73*
Cc1ccc(-c2cnc3c(c2)C(=O)N([C@@H](C)CO)C[C@@H](C)[C@@H](CN(C)C(=O)c2cccnc2)O3)cc1 | nt | nt | 0 | nt | 0 | nt | nt
O=C(Nc1ccc(Cl)c(Cl)c1)N[C@@H]1CC[C@@H](CCn2cc(C3CCCCC3)nn2)O[C@@H]1CO | -1 | -10 | -8 | 0 | 0 | nt | nt
COc1cccc(Nc2nc3cc(OC)ccc3cc2C#N)c1 | -66 | -280 | 11 | 29* | 0 | 56* | 61*
CN(C)C(=O)c1cccc(-c2cccc(-c3nc(C(=O)N4CCOCC4)cc4c3[C@@H](CCO)N([S@](=O)C(C)(C)C)C4)c2)c1 | nt | nt | -2 | nt | 0 | nt | nt
CCOC(=O)C1CCN(c2ncnc3c2[nH]c2cccc(OC)c23)CC1 | i | i | nt | 19* | nt | 23* | 14* | K7 EDANS ctr=i
SMILES | ADAM17 inh | ADAM10 inh | rRNA inh HTS | proKLK7 act | FGF22 binding | KLK7 act conf | EDANS interfere | others
CCCC#Cc1ccc([C@H]2[C@H]3CN(S(=O)(=O)Cc4ccccc4)CCCCN3[C@H]2CO)cc1 | nt | nt | 0 | nt | -1 | nt | nt
Cc1cc(=O)oc2cc3c(cc12)OCCN3 | i | i | nt | 67* | nt | 76* | 83*
COc1cc(/C=N/NC(=O)c2cc(-c3c(C)nn(-c4ccccc4)c3C)n[nH]2)ccc1O | 1 | 3 | -53 | -1 | 1 | nt | nt
CC(=O)N(C)C[C@@H]1Oc2ncc(C#Cc3cccnc3)cc2C(=O)N([C@@H](C)CO)C[C@@H]1C | nt | nt | 5 | nt | nt | nt | nt
COc1cccc(S(=O)(=O)N[C@@H]2CC[C@H](CCn3cc(-c4ccccc4OC)nn3)O[C@H]2CO)c1 | nt | nt | -4 | nt | 0 | nt | nt
CCN1C(=O)c2cccc3c(S(=O)(=O)NC(Cc4ccccc4)C(=O)O)ccc1c23 (stereo unspecified) | -169 | -443 | -2 | 51* | 0 | 66* | 67*
CS(=O)(=O)NN1C(=O)c2ccccc2NC1c1c[nH]c2ccccc12 (stereo unspecified) | -54 | -184 | 17 | 14* | 0 | 1 | 2
CCCCCCNC(=O)c1cc(-c2ccco2)nc2ccccc12 | -184 | i | nt | 20* | nt | -24 | -34
COc1cccc(CNC(=O)C[C@H]2C=C[C@@H](NC(=O)C3CCC3)[C@@H](CO)O2)c1 | nt | nt | 1 | nt | nt | nt | nt
OCCCNCc1ccc(Cl)cc1Cl | -4 | -3 | 13 | 0 | 0 | nt | nt
Cc1cccc(CNC(=O)c2ccc3c(c2)N(C)CCS3)c1 | i | i | 5 | 18* | 0 | -7 | -6
Nc1ccc(O)c(-c2nc3ccccc3s2)c1 | -5 | -26 | nt | -7 | nt | nt | nt
O=c1[nH]c2cc3c(cc2cc1CN(Cc1nnnn1C1CCCC1)C1CCCC1)OCCO3 | -224 | i | nt | 29* | nt | -1 | -2
CC(C)N(C(=O)[C@H]1C[C@H](CC(=O)NCCCN(C)C)C(=O)N2CCc3c([nH]c4cc(-c5ccco5)ccc34)[C@]12C)C(C)C | -78 | -290 | -35 | 103* | 0 | 73* | 88*
C[C@H](CO)N1C[C@H](C)[C@@H](CN(C)Cc2ccc(-c3ccccc3)cc2)Oc2c(NC(=O)CCC(F)(F)F)cccc2C1=O | nt | nt | 3 | nt | nt | nt | nt
COCCNC(=O)[C@@H]1[C@@H](CO)[C@@H]2Cn3c(ccc(-c4ccccc4OC)c3=O)[C@@H]2N1C(=O)C1CCC1 | nt | nt | 1 | nt | nt | nt | nt
O=C(CN1C(=O)NC2(CCCCC2)C1=O)Oc1ccc2c(C(F)(F)F)cc(=O)oc2c1 | i | i | -10 | 63* | 0 | 61* | 66*
N#Cc1cccc(-c2ccc(C3[C@@H]4CN(C(=O)C5CC5)C[C@H]3N4)cc2)c1 (stereo partly specified) | nt | nt | 0 | nt | nt | nt | nt
COc1cc2sc(-c3ccc(S(C)(=O)=O)cc3)c(C(=O)NCc3ccc(C)o3)c2cc1OC | -186 | i | -6 | 14* | 0 | 23* | 31*

From PubChem
